Assay results as given in the supplement of paper PMC11732987, “Enantioselective OTUD7B fragment discovery through chemoproteomics screening and high-throughput optimisation” (Communications Chemistry, 2025).

Columns and labels:
Assay in all cases: log2 ratio of Biotin-Ahx-Ub-VS probe labelling (fragment/DMSO); higher = less target engagement (more negative = stronger competition), active = hit call of the paper (q ≤ 0.05, log2 ratio ≤ -1)
Conditions in all cases: compound concentration: 200 uM; treatment time: 3 h
ALG13 = molecular target: T1, ALG13 (UniProt Q9NP73)
T1 sequence (whole entry): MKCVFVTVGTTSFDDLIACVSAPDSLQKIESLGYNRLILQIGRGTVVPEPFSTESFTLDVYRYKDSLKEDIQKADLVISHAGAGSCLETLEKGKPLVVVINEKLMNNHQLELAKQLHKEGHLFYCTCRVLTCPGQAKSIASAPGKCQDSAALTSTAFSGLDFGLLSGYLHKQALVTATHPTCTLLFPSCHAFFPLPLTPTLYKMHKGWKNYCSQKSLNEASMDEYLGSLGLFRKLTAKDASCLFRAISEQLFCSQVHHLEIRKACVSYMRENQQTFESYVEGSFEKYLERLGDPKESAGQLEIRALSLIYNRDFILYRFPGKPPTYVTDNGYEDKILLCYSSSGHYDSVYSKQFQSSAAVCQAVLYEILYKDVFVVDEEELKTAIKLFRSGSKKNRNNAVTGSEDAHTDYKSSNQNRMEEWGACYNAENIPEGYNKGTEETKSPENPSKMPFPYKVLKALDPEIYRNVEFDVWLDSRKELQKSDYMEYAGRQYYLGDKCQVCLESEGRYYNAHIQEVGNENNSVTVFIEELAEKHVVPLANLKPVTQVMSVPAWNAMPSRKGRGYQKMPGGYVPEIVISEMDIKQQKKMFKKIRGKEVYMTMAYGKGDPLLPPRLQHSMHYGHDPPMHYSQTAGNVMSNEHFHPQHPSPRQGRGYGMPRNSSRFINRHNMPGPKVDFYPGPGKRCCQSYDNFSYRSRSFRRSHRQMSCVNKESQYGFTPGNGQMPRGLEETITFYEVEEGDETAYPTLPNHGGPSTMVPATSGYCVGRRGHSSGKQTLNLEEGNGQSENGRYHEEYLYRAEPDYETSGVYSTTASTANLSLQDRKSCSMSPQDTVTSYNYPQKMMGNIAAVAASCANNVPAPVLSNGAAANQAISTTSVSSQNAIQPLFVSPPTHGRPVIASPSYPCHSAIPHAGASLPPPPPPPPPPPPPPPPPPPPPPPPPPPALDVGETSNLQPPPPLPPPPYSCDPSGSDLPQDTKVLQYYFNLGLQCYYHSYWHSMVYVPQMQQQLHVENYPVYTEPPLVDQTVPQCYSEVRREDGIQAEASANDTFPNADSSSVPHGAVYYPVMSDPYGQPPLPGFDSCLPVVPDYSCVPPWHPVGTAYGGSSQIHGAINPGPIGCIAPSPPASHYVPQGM
In short: (§1)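 HEK293T lysate (495 µg per sample, in Tris/CHAPS/IGEPAL buffer with protease inhibitors) was exposed in triplicate for 3 h to fragment at 200 µM or to vehicle, then to Biotin-Ahx-Ub-VS at 0.5 µM final for 1 h. Labelled DUBs were enriched on NeutrAvidin, digested with LysC and trypsin, and analysed by diaPASEF LC-MS/MS. Spectronaut label-free quantities were normalised to the global median, and values are average log2 ratios of fragment over vehicle from an unpaired t-test. Only proteins with ≥2 unique peptides were used.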

ATXN3 = ATXN3 (UniProt P54252)
In short: as §1

BAP1 = molecular target: T2, BAP1 (UniProt Q92560)
T2 sequence (whole entry): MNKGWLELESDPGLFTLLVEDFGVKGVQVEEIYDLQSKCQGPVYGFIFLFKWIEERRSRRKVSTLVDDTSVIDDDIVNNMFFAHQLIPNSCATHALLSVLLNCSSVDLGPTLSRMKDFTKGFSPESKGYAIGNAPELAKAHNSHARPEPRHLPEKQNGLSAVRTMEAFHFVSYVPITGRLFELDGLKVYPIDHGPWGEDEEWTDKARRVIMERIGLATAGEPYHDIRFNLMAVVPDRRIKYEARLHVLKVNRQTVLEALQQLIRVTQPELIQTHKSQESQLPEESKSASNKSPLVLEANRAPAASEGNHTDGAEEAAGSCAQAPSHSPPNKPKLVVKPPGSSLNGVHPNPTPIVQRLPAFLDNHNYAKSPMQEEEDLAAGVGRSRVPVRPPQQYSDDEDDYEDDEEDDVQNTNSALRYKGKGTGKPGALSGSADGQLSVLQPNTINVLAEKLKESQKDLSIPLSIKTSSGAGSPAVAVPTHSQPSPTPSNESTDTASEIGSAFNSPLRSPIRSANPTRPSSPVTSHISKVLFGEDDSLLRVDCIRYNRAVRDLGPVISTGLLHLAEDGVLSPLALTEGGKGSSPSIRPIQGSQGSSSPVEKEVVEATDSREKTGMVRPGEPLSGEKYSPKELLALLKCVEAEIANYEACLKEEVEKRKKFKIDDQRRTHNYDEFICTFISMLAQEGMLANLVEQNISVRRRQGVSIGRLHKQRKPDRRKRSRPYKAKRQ
In short: as §1

EIF3F = EIF3F (UniProt O00303)
In short: as §1

EIF3H = EIF3H (UniProt O15372)
In short: as §1

FAM105A = molecular target: T3, FAM105A (UniProt Q9NUU6)
T3 sequence (whole entry): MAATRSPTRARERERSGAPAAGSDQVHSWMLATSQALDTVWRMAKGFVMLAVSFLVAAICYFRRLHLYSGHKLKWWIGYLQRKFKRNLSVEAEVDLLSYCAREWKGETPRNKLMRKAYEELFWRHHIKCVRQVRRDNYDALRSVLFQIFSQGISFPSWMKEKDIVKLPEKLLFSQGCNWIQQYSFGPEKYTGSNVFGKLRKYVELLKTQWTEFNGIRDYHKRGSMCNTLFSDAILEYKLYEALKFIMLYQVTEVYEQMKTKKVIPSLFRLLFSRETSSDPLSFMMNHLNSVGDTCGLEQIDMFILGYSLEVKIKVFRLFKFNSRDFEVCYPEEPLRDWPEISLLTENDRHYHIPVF
In short: as §1

OTUB1 = OTUB1 (UniProt Q96FW1)
In short: as §1

OTUD4 = molecular target: T4, OTUD4 (UniProt Q01804)
T4 sequence (whole entry): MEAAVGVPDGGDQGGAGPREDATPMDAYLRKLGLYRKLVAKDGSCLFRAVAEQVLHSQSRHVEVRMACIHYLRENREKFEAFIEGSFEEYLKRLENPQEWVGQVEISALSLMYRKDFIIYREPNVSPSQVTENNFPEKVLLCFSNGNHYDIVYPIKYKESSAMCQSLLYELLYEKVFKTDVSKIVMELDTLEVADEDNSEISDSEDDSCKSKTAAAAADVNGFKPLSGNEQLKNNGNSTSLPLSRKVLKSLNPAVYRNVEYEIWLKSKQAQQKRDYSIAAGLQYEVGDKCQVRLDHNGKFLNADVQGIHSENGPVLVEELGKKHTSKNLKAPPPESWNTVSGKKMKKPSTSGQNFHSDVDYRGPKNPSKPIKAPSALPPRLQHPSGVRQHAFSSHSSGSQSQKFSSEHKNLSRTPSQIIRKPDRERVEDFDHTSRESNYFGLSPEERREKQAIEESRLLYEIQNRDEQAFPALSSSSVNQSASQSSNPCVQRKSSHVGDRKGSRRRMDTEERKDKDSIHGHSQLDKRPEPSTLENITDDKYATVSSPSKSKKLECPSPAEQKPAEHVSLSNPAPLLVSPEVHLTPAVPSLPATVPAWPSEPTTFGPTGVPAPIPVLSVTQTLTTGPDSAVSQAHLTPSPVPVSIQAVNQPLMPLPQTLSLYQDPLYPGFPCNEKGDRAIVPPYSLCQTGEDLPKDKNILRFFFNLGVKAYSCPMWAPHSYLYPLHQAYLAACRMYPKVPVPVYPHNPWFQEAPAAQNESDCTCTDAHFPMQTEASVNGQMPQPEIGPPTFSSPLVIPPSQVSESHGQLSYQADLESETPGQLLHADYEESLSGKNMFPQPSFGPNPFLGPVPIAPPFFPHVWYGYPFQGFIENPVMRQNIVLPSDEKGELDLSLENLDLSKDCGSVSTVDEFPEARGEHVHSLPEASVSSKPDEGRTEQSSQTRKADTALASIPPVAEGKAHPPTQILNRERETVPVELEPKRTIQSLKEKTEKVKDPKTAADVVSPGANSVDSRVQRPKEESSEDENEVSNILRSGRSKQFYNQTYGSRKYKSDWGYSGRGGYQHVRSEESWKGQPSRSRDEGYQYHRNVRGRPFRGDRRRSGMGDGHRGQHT
In short: as §1

OTUD5 = molecular target: T5, OTUD5 (UniProt Q96G74)
T5 sequence (whole entry): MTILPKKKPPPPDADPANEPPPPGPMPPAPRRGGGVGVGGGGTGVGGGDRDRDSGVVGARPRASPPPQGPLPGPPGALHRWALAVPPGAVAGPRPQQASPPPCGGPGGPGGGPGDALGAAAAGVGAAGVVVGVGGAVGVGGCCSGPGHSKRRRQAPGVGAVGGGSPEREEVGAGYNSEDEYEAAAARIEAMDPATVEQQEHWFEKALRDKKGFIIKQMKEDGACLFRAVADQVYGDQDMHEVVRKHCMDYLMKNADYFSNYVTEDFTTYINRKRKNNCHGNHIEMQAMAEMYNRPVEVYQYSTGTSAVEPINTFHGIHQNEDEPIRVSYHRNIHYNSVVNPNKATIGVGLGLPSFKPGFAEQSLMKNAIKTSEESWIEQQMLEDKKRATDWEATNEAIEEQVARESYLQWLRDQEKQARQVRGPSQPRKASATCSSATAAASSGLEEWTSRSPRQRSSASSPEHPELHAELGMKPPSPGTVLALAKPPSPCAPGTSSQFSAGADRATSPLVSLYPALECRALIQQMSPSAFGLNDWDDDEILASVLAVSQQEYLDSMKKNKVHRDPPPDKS
In short: as §1

Measured: log2 ratio of Biotin-Ahx-Ub-VS probe labelling

Chain of EIF3H (O15372 whole entry): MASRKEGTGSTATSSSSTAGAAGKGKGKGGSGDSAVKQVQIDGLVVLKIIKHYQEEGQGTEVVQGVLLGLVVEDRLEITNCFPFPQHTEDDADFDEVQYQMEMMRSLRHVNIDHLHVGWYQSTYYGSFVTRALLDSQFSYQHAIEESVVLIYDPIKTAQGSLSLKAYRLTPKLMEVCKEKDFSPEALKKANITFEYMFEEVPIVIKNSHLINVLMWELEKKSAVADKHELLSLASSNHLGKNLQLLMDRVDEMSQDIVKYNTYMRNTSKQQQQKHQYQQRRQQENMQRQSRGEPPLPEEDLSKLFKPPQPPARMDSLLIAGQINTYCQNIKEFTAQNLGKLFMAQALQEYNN
Chain of EIF3F (O00303 whole entry): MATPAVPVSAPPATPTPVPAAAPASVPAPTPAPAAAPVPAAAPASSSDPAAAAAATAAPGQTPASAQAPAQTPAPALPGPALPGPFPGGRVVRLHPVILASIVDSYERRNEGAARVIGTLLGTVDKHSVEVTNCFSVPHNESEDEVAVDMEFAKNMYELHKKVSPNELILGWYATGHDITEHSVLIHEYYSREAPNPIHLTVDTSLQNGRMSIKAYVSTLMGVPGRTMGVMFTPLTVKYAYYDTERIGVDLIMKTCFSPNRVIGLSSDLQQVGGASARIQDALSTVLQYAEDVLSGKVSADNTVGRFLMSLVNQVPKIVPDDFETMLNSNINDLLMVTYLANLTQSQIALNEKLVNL
Chain of OTUB1 (Q96FW1 whole entry): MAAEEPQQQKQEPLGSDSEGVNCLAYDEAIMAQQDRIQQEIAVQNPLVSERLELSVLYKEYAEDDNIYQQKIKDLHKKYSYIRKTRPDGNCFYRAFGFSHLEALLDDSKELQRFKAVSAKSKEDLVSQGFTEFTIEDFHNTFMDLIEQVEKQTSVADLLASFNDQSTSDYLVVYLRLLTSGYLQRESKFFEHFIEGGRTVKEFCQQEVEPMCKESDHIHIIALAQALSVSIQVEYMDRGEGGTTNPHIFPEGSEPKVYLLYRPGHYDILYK
Chain of ATXN3 (P54252 whole entry): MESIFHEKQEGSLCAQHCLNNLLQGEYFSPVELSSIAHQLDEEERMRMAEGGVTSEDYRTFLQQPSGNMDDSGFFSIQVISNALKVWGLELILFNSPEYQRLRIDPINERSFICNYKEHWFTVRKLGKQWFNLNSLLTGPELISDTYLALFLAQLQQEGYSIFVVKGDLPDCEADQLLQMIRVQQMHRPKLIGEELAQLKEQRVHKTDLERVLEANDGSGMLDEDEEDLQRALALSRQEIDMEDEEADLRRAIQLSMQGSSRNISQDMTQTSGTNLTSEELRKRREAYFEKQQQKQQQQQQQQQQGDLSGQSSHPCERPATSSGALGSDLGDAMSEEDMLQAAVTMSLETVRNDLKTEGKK

O=C(CCl)Nc1nc(-c2cccs2)cs1
inactive: ALG13 0.184 | ATXN3 -0.6 | EIF3F -0.0224 | EIF3H 0.216 | FAM105A -0.186 | OTUB1 0.196 | OTUD4 -0.708 | OTUD5 -0.636
active: BAP1 -3.09
